Assay results from PubChem BioAssay AID1159580 (chemical genetic matrix, 2015).
The campaign covered roughly 5,500 compounds. About 2,000 (36%) were called active. Another 18% or so got no clear call; they are omitted. Rule as the data show it: active = normalized growth mostly below about 0.91 (no sharp cut-off); inconclusive = no clear call, values can overlap the other calls; inactive = mostly above about 0.92. Some of the results follow.

Experiment: chemical genetic growth profiling, strain panel (AID 1159580);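 also: tested at 20 µM; growth read once vehicle control cultures reached saturation at 30 °C; 1 = growth at the plate median or of vehicle wells; lower values mean less growth of the strain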
Conditions: growth OD

Measured: normalized growth

C[C@]12CCC(=O)C=C1CCC1C2[C@@H](O)C[C@@]2(C)C1CC[C@]2(O)C(=O)CO (stereo partly drawn)
inactive: S. cerevisiae deletion strains, locus YJR075W, strain HOC1, hits give low values 1.01 | S. cerevisiae deletion strains, locus YKL009W, strain mrt4, hits give low values 0.992 | S. cerevisiae deletion strains, locus YKL068W, hits give low values 1.01 | S. cerevisiae deletion strains, locus YKL085W, strain MDH1 (second series), hits give low values 0.998 | S. cerevisiae deletion strains, locus YKL085W, strain MDH1, hits give low values 0.998 | S. cerevisiae deletion strains, locus YKL160W, strain elf1, hits give low values 0.955 | S. cerevisiae deletion strains, locus YKR001C, strain vps1, hits give low values 0.971 | S. cerevisiae deletion strains, locus YKR026C, strain gcn3, hits give low values 0.993 | S. cerevisiae deletion strains, locus YKR091W, strain srl3, hits give low values 0.999 | S. cerevisiae deletion strains, locus YLL001W, strain dnm1, hits give low values 0.994 | S. cerevisiae deletion strains, locus YLL026W, hits give low values 0.982 | S. cerevisiae deletion strains, locus YLL041C, strain sdh2, hits give low values 0.99 | S. cerevisiae deletion strains, locus YLR027C, strain aat2, hits give low values 1 | S. cerevisiae deletion strains, locus YLR039C, strain RIC1, hits give low values 1.05 | S. cerevisiae deletion strains, locus YLR058C, strain SHM2, hits give low values 1.02 | S. cerevisiae deletion strains, locus YLR102C, strain apc9, hits give low values 0.993 | S. cerevisiae deletion strains, locus YLR113W, strain HOG1, hits give low values 0.99 | S. cerevisiae deletion strains, locus YLR221C, strain rsa3, hits give low values 0.985 | S. cerevisiae deletion strains, locus YLR258W, strain gsy2, hits give low values 0.971 | S. cerevisiae deletion strains, locus YLR262C, strain YPT6 (second series), hits give low values 1 | S. cerevisiae deletion strains, locus YLR262C, strain YPT6, hits give low values 1.08 | S. cerevisiae deletion strains, locus YLR268W, strain sec22, hits give low values 0.977 | S. cerevisiae deletion strains, locus YLR320W, strain mms22, hits give low values 0.986 | S. cerevisiae deletion strains, locus YLR330W, strain CHS5, hits give low values 1.01 | S. cerevisiae deletion strains, locus YLR342W, strain FKS1 (second series), hits give low values 1.01 | S. cerevisiae deletion strains, locus YLR342W, strain FKS1, hits give low values 0.999 | S. cerevisiae deletion strains, locus YLR357W, strain rsc2, hits give low values 0.957 | S. cerevisiae deletion strains, locus YLR370C, strain arc18, hits give low values 1 | S. cerevisiae deletion strains, locus YLR371W, strain rom2, hits give low values 0.971 | S. cerevisiae deletion strains, locus YLR384C, strain iki3, hits give low values 0.998 | S. cerevisiae deletion strains, locus YLR418C, strain cdc73, hits give low values 1.01 | S. cerevisiae deletion strains, locus YML016C, strain PPZ1, hits give low values 1.02 | S. cerevisiae deletion strains, locus YML032C, strain rad52, hits give low values 1.01 | S. cerevisiae deletion strains, locus YML120C, strain ndi1, hits give low values 1.01 | S. cerevisiae deletion strains, locus YML124C, strain tub3, hits give low values 0.994 | S. cerevisiae deletion strains, locus YMR058W, strain fet3, hits give low values 1.01 | S. cerevisiae deletion strains, locus YMR078C, strain ctf18, hits give low values 0.998 | S. cerevisiae deletion strains, locus YMR125W, strain sto1, hits give low values 0.96 | S. cerevisiae deletion strains, locus YMR129W, hits give low values 0.993 | S. cerevisiae deletion strains, locus YMR205C, strain PFK2, hits give low values 0.967 | S. cerevisiae deletion strains, locus YMR223W, strain ubp8, hits give low values 0.993 | S. cerevisiae deletion strains, locus YMR231W, strain pep5, hits give low values 1 | S. cerevisiae deletion strains, locus YMR263W, strain SAP30, hits give low values 1.02 | S. cerevisiae deletion strains, locus YMR307W, strain GAS1, hits give low values 1.04 | S. cerevisiae deletion strains, locus YNL067W, strain RPL9B, hits give low values 1.02 | S. cerevisiae deletion strains, locus YNL071W, strain lat1, hits give low values 1.01 | S. cerevisiae deletion strains, locus YNL153C, strain GIM3, hits give low values 1.03 | S. cerevisiae deletion strains, locus YNL183C, strain NPR1, hits give low values 0.939 | S. cerevisiae deletion strains, locus YNL209W, strain ssb2, hits give low values 0.99 | S. cerevisiae deletion strains, locus YNL233W, strain BNI4, hits give low values 1.02 | S. cerevisiae deletion strains, locus YNL248C, strain rpa49, hits give low values 0.989 | S. cerevisiae deletion strains, locus YNL250W, strain rad50, hits give low values 1.01 | S. cerevisiae deletion strains, locus YNL271C, strain bni1, hits give low values 0.995 | S. cerevisiae deletion strains, locus YNL298W, strain CLA4, hits give low values 1.01 | S. cerevisiae deletion strains, locus YNL307C, strain MCK1, hits give low values 0.995 | S. cerevisiae deletion strains, locus YNL322C, strain KRE1 (second series), hits give low values 0.969 | S. cerevisiae deletion strains, locus YNL322C, strain KRE1, hits give low values 1.01 | S. cerevisiae deletion strains, locus YNR049C, strain mso1, hits give low values 0.999 | S. cerevisiae deletion strains, locus YNR052C, strain pop2, hits give low values 0.999 | S. cerevisiae deletion strains, locus YOL012C, strain htz1 0.617 | S. cerevisiae deletion strains, locus YOL147C, strain pex11, hits give low values 1.02 | S. cerevisiae deletion strains, locus YOR001W, strain rrp6, hits give low values 1.01 | S. cerevisiae deletion strains, locus YOR061W, strain CKA2, hits give low values 1.02 | S. cerevisiae deletion strains, locus YOR069W, strain VPS5, hits give low values 1.01 | S. cerevisiae deletion strains, locus YOR070C, strain gyp1, hits give low values 0.966 | S. cerevisiae deletion strains, locus YOR080W, strain dia2, hits give low values 1.01 | S. cerevisiae deletion strains, locus YOR083W, strain WHI5, hits give low values 0.945 | S. cerevisiae deletion strains, locus YOR106W, strain vam3, hits give low values 0.971 | S. cerevisiae deletion strains, locus YOR136W, strain idh2, hits give low values 0.985 | S. cerevisiae deletion strains, locus YOR144C, strain elg1, hits give low values 0.995 | S. cerevisiae deletion strains, locus YOR184W, strain ser1, hits give low values 0.993 | S. cerevisiae deletion strains, locus YOR231W, strain MKK1, hits give low values 0.99 | S. cerevisiae deletion strains, locus YOR265W, strain rbl2, hits give low values 0.985 | S. cerevisiae deletion strains, locus YOR270C, strain vph1, hits give low values 0.996 | S. cerevisiae deletion strains, locus YOR290C, strain snf2, hits give low values 0.983 | S. cerevisiae deletion strains, locus YOR316C, strain cot1, hits give low values 0.994 | S. cerevisiae deletion strains, locus YPL051W, strain arl3, hits give low values 0.927 | S. cerevisiae deletion strains, locus YPL055C, strain LGE1, hits give low values 1.02 | S. cerevisiae deletion strains, locus YPL078C, strain atp4, hits give low values 0.97 | S. cerevisiae deletion strains, locus YPL106C, strain sse1, hits give low values 0.926 | S. cerevisiae deletion strains, locus YPL240C, strain hsp82, hits give low values 0.992 | S. cerevisiae deletion strains, locus YPL256C, strain CLN2, hits give low values 0.949 | S. cerevisiae deletion strains, locus YPR119W, strain clb2, hits give low values 0.99 | S. cerevisiae deletion strains, locus YPR141C, strain kar3, hits give low values 0.999 | S. cerevisiae deletion strains, locus YPR163C, strain tif3, hits give low values 0.986 | S. cerevisiae deletion strains, locus YPR167C, strain met16, hits give low values 0.991 | S. cerevisiae deletion strains, strain wtn01, hits give low values 0.972 | S. cerevisiae strains, strain wild type, hits give low values 1.02
